Screens (PubChem BioAssay)
This is a sample that favours compounds with a hit; in the whole collection about 11% have one here.
ALDH1A1 block: ALDH1A1 (human) enzyme inhibition; P00352; Purified ALDH1A1, NADH fluorescence, propionaldehyde substrate; Potency, µM (highest dose often 75.3 µM), hits mostly inhibitors; 220,000 tested, 7.3% active; AID 1030
12-hLO inh: blocks human 12-lipoxygenase activity | P18054 | purified 12-hLO, xylenol orange hydroperoxide absorbance | Potency, µM (highest dose often 57.1 µM), hits mostly inhibitors | 150,000 tested, 0.12% active | AID 1452; active = well fitted curve in the direction sought with a large enough effect; inconclusive = small, poorly fitted or top-dose-only effect, or another doubt; inactive = no such curve, though single readings can be large; an effect the other way counts as inactive or inconclusive; note: nearly all actives have a fitted effect of over 55% in size
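Hydroperoxide formation by human 12-lipoxygenase from 40 uM arachidonic acid was followed colorimetrically via ferric-xylenol orange complex, using the 573/405 nm absorbance ratio. Enzyme concentration was 150 nM, with 30 min reaction at room temperature.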
PNC assembly inh: blocks assembly of the perinucleolar compartment; PC3M PTB-GFP, PNC prevalence imaging, 16 h; stronger effect = lower value; activity change (PNC), negative = inhibition, % at 10 µM; 140,000 tested, 3.1% active; AID 2417;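 active = readout at or below -70, meaning at least 70% loss of cells showing the perinucleolar compartment, a nuclear body marking cancer cells; inconclusive = readout between -30 and a set limit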
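Read-out is percentage of cells bearing a perinucleolar compartment, from automated 20x imaging of fixed, Hoechst-stained PC3M PTB-GFP cells. Cells were seeded 4 h, then exposed 16 h to compound (23 nl of library stock) in duplicate plates.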
IMPase Li inh: cell-permeable IMPase inhibitors with lithium potentiation. AID 1457. 210,000 tested, 0.35% active. CHO-M1 cells, IP1 TR-FRET (IP-One), carbachol + lithium. Potency, µM (titrated, usually from 59.4 µM), actives largely listed as inhibitors; active = well fitted curve in the direction sought with a large enough effect; inconclusive = small, poorly fitted or top-dose-only effect, or another doubt; inactive = no such curve, though single readings can be large; an effect the other way counts as inactive or inconclusive;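 note: IP1 builds up when IMPase is blocked and the TR-FRET signal falls; nearly all actives have a fitted effect of over 50% in size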
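CHO cells stably expressing M1 receptor (2000/well, cultured 16–30 h) treated 30 min at 37C with compound plus low lithium. Cytosolic IP1 by TR-FRET (665/620 ratio and 620 channel) after 10 min lysis; AC50 by Hill fit.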
IMPase inh: cell-permeable inhibitors of inositol monophosphatase (IMPase); P97697; CHO-M1 cells, IP1 accumulation, HTRF TR-FRET ratio; inhibition (IP1 accumulation), % at 46.1 µM; 120,000 tested, under 10 active; AID 901; active = well fitted curve in the direction sought with a large enough effect in the signal ratio, not every such curve was filed as active; inconclusive = small, poorly fitted or top-dose-only effect, or a change in a side signal; inactive = no such curve, though single readings can be large or run the other way; the % refers to the signal ratio;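 note: cells stimulated with carbachol in lithium chloride buffer; higher means more IMPase inhibition seen as more IP1 and lower FRET ratio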
Target sequence (P97697 whole entry, looked up): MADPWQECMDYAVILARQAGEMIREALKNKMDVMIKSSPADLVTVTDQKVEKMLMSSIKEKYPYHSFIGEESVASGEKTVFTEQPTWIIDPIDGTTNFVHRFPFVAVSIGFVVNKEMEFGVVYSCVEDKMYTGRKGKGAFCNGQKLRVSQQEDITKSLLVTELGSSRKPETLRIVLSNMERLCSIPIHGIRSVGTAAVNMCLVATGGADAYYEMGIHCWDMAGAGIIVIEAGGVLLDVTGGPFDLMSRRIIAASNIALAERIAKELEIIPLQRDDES
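Elevated IP1 in lysates lowers TR-FRET signal (665/620 ratio and 620 channel reported). Cells were CHO-M1, given carbachol (50 uM as added) plus 50mM LiCl, pH 7.4, 30 min, 37C; compounds titrated up to 46 uM; AC50 by Hill equation.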
HPGD inh: HPGD (human) dehydrogenase inhibition; 150,000 tested, 4.3% active; purified HPGD, NADH fluorescence kinetic, PGE2 substrate; Potency, µM, actives largely listed as inhibitors
Target sequence (P15428 whole entry, looked up): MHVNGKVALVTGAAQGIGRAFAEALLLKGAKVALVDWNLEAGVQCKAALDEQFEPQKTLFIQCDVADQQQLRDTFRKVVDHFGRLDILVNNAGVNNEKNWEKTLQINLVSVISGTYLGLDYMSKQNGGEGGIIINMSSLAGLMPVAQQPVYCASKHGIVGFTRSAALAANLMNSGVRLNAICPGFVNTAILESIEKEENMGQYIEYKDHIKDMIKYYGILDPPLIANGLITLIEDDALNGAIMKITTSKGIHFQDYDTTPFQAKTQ
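NADH formation kinetics: reaction with 30 uM PGE2 and 1 mM NAD+ (final), 20 nM enzyme, Tris-HCl pH 8 with Tween 20, after 15 min compound preincubation at room temperature. Fluorescence change, last versus first of five reads.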
Numbers stand for hits; [ ] = another dose, or the depositor's remark. Unless noted, calls come from the whole dose curve; as a rule, active = well fitted inhibition curve with a large enough effect (not every such curve was filed as active); inconclusive = small, poorly fitted or top-dose-only effect, or another doubt; inactive = no such curve, though single readings can be large or run the other way.

For O=C(CSc1nnnn1C1CCCCC1)Nc1cccc(NC(=O)c2ccco2)c1 the results were ALDH1A1 block 28µM, 12-hLO inh inactive, PNC assembly inh inactive, IMPase Li inh inactive, IMPase inh inactive and HPGD inh inactive.
Screening O=C(NCCCn1ccnc1)c1cc(-c2ccc3c(c2)OCO3)on1 returned ALDH1A1 block inactive, 12-hLO inh inactive, PNC assembly inh -91, IMPase Li inh inactive, IMPase inh inactive and HPGD inh inactive.
O=C(NCc1cccc(Cl)c1)c1ccc2c(c1)SC1=NS(=O)(=O)CCN12 was read as ALDH1A1 block inactive and IMPase Li inh inactive.
`CCOC(=O)N1CCC(NC(=O)Cn2nc(Cc3ccncc3)c3ccccc3c2=O)CC1` gave ALDH1A1 block inactive, 12-hLO inh inactive, PNC assembly inh -105.7, IMPase Li inh inactive, IMPase inh inactive and HPGD inh inactive.
CCOc1ccc(CNC23CN4CN(CN(C4)C2)C3)cc1 was read as ALDH1A1 block inactive, 12-hLO inh inactive, PNC assembly inh inactive, IMPase Li inh inactive, IMPase inh inactive and HPGD inh inactive.
Screening O=C(c1cccc(F)c1)N1CCC[C@@]2(CCN(c3ccncc3)C2)C1 returned ALDH1A1 block inactive, 12-hLO inh inactive, IMPase Li inh inactive and HPGD inh inactive.
For COc1ccc(CCNc2nnc(Sc3nnnn3-c3ccccc3)s2)cc1OC the results were ALDH1A1 block 18µM, 12-hLO inh inactive, PNC assembly inh -97, IMPase Li inh inactive, IMPase inh inactive and HPGD inh inactive.
For COc1ccc(NS(=O)(=O)c2ccc(O)c(C(=O)OCC(=O)Nc3ccc4c(c3)OCCO4)c2)cc1 the results were ALDH1A1 block 22µM, 12-hLO inh inactive, PNC assembly inh inactive, IMPase Li inh inactive and HPGD inh inconclusive.
Screening O=C(/C(=N\Nc1ccc([N+](=O)[O-])cc1)Sc1nnnn1-c1ccccc1)c1ccccc1 returned ALDH1A1 block 3.2µM, 12-hLO inh inactive, PNC assembly inh inactive, IMPase Li inh inactive and HPGD inh inactive.
CCOC(=O)CC(NC(=O)c1cc2cccc(OC)c2oc1=O)c1cccc([N+](=O)[O-])c1 (stereo not drawn) was read as ALDH1A1 block 22µM, 12-hLO inh inactive, PNC assembly inh inactive, IMPase Li inh inactive, IMPase inh inactive and HPGD inh inconclusive.
Screening CCc1ccccc1NC(=O)CC1NCCNC1=O (stereo not drawn) returned IMPase inh inactive.
COc1ccccc1OCCC(=O)NCc1ccc2c(c1)OCO2 was read as ALDH1A1 block inactive and IMPase Li inh inactive.
For COc1ccc(-c2cc(C(=O)Oc3ccc(C)c(C)c3)c3ccccc3n2)cc1 the results were IMPase inh inactive.
O=C1/C(=C/c2ccccc2O)SC(=S)N1Cc1cccnc1 was read as ALDH1A1 block 7.5µM, 12-hLO inh inactive, PNC assembly inh inactive, IMPase Li inh inactive and HPGD inh 2.8µM.
For Cc1cccc(-c2nnc3n2N=C(c2ccc(Br)cc2)CS3)c1 the results were ALDH1A1 block inactive, 12-hLO inh inactive, PNC assembly inh inactive, IMPase Li inh inactive, IMPase inh inactive and HPGD inh inactive.
Screening Cc1ccc(NCC(=O)N/N=C/c2cc3ccccc3nc2Cl)cc1 returned ALDH1A1 block 10µM, 12-hLO inh inactive, PNC assembly inh inactive, IMPase Li inh inactive, IMPase inh inconclusive and HPGD inh inactive.
Screening CCOc1ccc(CNC(=S)N/N=C\c2ccc([N+](=O)[O-])cc2)cc1 returned ALDH1A1 block 3.16µM, 12-hLO inh inactive, PNC assembly inh -92.2, IMPase Li inh inactive, IMPase inh inactive and HPGD inh inactive.
COc1ccc2c(c1)NC1(O)c3ccccc3C(=O)C21O (stereo not drawn) was read as ALDH1A1 block inactive, 12-hLO inh inactive, PNC assembly inh inactive, IMPase Li inh inactive, IMPase inh inactive and HPGD inh inactive.
For Cc1cccc(Nc2nnc(SCC(=O)Nc3ccccc3[N+](=O)[O-])s2)c1C the results were ALDH1A1 block 1.26µM, 12-hLO inh inactive, PNC assembly inh inactive, IMPase Li inh inactive and HPGD inh inconclusive.
Screening COc1ccc(S(=O)(=O)N2CCN(c3ccc(C)cc3C)CC2)cc1OC returned ALDH1A1 block inactive, 12-hLO inh inactive, PNC assembly inh -83, IMPase Li inh inactive, IMPase inh inactive and HPGD inh inactive.
Screening CC(C)c1ccccc1S(=O)(=O)c1cc(N)c2ncccc2c1[N+](=O)[O-] returned ALDH1A1 block inactive, 12-hLO inh inactive, IMPase Li inh inactive and HPGD inh inactive.
Screening Cc1ccc(NC2Sc3ccccc3NC2=O)cc1 (stereo not drawn) returned ALDH1A1 block 25.1µM and IMPase Li inh inactive.
`O=C(CSc1nnc(-c2ccco2)n1Cc1ccccc1)OC1CCCCC1` gave ALDH1A1 block inconclusive, 12-hLO inh inactive, PNC assembly inh inactive, IMPase Li inh inactive, IMPase inh inactive and HPGD inh 25µM.
`Cc1cc(-c2ccco2)n(-c2ccccc2)n1` gave ALDH1A1 block 1.4µM, 12-hLO inh inactive, PNC assembly inh inconclusive, IMPase Li inh inactive, IMPase inh inactive and HPGD inh 32µM.
`O=c1c2ccccc2nnn1COc1ccc(Cl)cc1Br` gave ALDH1A1 block inactive and IMPase Li inh inactive.
Screening O=C(CCl)Nc1cn(-c2ccccc2)nc1-c1ccccc1 returned ALDH1A1 block 14.1µM and IMPase Li inh inactive.
`Nc1ccc(C23CC4CC(CC(O)(C4)C2)C3)cc1` gave ALDH1A1 block inconclusive, 12-hLO inh inactive, PNC assembly inh inactive, IMPase Li inh inactive, IMPase inh inactive and HPGD inh inactive.
O=C1/C(=C/c2cccnc2)SC(=S)N1c1ccccc1 was read as ALDH1A1 block inconclusive, 12-hLO inh inactive, PNC assembly inh inactive, IMPase Li inh inactive, IMPase inh inactive and HPGD inh inactive.
c1ccc(-c2nnc(CN3CCN(c4ccccn4)CC3)o2)cc1 was read as IMPase inh inactive.
For CC(=O)c1cccc(NC(=O)Cn2nc(-c3ccc(Cl)cc3)ccc2=O)c1 the results were ALDH1A1 block 7.94µM and IMPase Li inh inactive.
